An excerpt weighted towards active compounds, which were near 2.8% of everything screened.
Pol iota inh – qHTS for Inhibitors of Polymerase Iota | Potency, µM (doses to about 115 µM), for the others: at the highest dose activity, negative = inhibition, most hits filed as inhibitors | AID 588590, 2011 | 390,000 tested, 1% active | Pol iota fluorescent replication assay, 10 min; also: potency is read from the fitted curve at half-maximal effect
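Fluorescent replication assay read twice, at 0 min and 10 min after adding 50 nM (final) substrate. Enzyme (10 nM) and compounds were first incubated 15 min at room temperature; enzyme-free buffer wells were negative controls.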
PI5P4K alpha inh – qHTS for Inhibitors of phosphatidylinositol 5-phosphate 4-kinase (PI5P4K). max response, %. 330,000 tested, 1.2% active. PI5P4Kalpha enzyme, ADP-Glo luminescence, 60 min; hits give low values. Phosphatidylinositol 5-phosphate 4-kinase type-2 alpha (Homo sapiens), P48426. AID 652105, 2013; active = max response of -50% or lower; inconclusive = between -30% and -50%; inactive = -30% or higher; also: value at the top dose of about 77 µM; % is scaled to controls: 0 for no effect and ±100 for the full control effect
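Human PI5P4Kalpha with substrate in 0.038 M HEPES pH 7.4, 0.28 mM EGTA, 0.1% CHAPS, 5% DMSO; reaction started with 5 microM ATP (final), 60 min at room temperature. ADP formed read by ADP-Glo luminescence.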
FEN1 inhibitor – qHTS Assay for the Inhibitors of Human Flap endonuclease 1 (FEN1); P39748; Recombinant FEN1 flap cleavage, fluorescence, 15 min; Potency, µM (highest dose often 114 µM), inactives show top-dose activity change, negative = inhibition, hits mostly inhibitors; 390,000 tested, 0.35% active; also: potency is read from the fitted curve at half-maximal effect; % is scaled to controls: 0 for no effect and ±100 for the full control effect; nearly all actives have a fitted effect of over 65% in size
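Potency values derive from four-parameter Hill fits of normalized qHTS data. The reaction used 10 nM FEN1 preincubated 15 min at room temperature with compound, then 50 nM DNA substrate, read at 0 and 15 min.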
POLK inh – qHTS for Inhibitors of Polymerase Kappa; DNA polymerase kappa (Homo sapiens), Q9UBT6; purified Pol kappa, fluorescent DNA synthesis assay, 10 min; Potency, µM (top dose mostly 107 µM), for inactives: top-dose activity, negative = inhibition, most hits filed as inhibitors; 400,000 tested, 0.53% active; AID 588579, 2011; also: potency is read from the fitted curve at half-maximal effect; % is scaled to controls: 0 for no effect and ±100 for the full control effect
Target sequence (Q9UBT6 whole entry, looked up): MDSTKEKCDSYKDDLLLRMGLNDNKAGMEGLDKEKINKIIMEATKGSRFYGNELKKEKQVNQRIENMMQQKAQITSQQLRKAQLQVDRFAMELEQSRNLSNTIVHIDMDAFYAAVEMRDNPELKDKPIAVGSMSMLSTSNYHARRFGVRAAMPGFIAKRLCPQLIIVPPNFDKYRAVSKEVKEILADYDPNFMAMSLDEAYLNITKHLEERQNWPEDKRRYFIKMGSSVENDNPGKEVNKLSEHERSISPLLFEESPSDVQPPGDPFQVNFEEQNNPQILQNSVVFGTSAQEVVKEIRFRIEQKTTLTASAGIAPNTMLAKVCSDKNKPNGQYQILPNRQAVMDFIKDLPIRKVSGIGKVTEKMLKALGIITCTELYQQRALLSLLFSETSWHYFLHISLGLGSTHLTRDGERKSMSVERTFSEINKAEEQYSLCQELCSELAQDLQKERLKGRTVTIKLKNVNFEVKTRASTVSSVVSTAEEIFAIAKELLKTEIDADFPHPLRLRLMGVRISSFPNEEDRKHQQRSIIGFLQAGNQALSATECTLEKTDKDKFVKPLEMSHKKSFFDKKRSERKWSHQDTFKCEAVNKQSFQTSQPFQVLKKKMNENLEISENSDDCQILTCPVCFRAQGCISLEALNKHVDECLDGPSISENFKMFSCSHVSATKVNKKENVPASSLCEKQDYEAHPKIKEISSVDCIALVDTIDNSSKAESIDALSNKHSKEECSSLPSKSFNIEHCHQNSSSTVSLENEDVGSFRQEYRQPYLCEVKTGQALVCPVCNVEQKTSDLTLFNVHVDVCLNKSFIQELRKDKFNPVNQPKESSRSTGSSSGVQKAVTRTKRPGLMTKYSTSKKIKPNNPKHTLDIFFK
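First, compounds were pin-transferred onto 10 nM Pol kappa. After 15 min at room temperature, substrate was added to 50 nM final. Fluorescence was then measured kinetically at 0 and 10 min.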
POLH inh – qHTS for Inhibitors of Polymerase Eta; DNA polymerase eta (Homo sapiens), Q9Y253; recombinant Pol eta, fluorescent DNA replication assay; Potency, µM (doses to about 114 µM), for the others: at the top dose activity change, negative = inhibition, most hits filed as inhibitors; 390,000 tested, 1.2% active; AID 588591, 2011; also: potency is read from the fitted curve at half-maximal effect; % is scaled to controls: 0 for no effect and ±100 for the full control effect
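Pol eta (10 nM) was preincubated with compounds for 15 min at room temperature, after which fluorescent replication substrate (50 nM final) was added to start the reaction. Fluorescence was read kinetically at 0 and 10 min.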
POLB inh – qHTS Assay for Inhibitors of DNA Polymerase Beta; P06746; Pol beta primer extension/strand displacement, fluorescence kinetic; Potency, µM (top dose mostly 114 µM), inactives show top-dose activity change, negative = inhibition, actives largely listed as inhibitors; 340,000 tested, 1.3% active; AID 485314, 2010; also: potency is read from the fitted curve at half-maximal effect; % is scaled to controls: 0 for no effect and ±100 for the full control effect
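Pol beta (10 nM) and compounds were preincubated 15 min at room temperature, then 50 nM substrate (final) started primer extension/strand displacement. Reads were taken at 0 and 10 min; concentration-response data were fitted to a four-parameter Hill equation.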
An asterisk follows results filed as active; ? = inconclusive; · = no result shown; [ ] = another dose, or the depositor's remark. Unless noted, calls follow the shape of the dose curve; as a rule, active = well fitted curve in the direction sought with a large enough effect; inconclusive = small, poorly fitted or top-dose-only effect, or another doubt; inactive = no such curve, though single readings can be large; an effect the other way counts as inactive or inconclusive.

SMILES | Pol iota inh | PI5P4K alpha inh | FEN1 inhibitor | POLK inh | POLH inh | POLB inh
COc1cc(/C=C2/SC(=Nc3ccc(O)cc3)NC2=O)ccc1O | ? | -89.5* | -33.2% | ? | 31.6µM* | 20µM*
COc1cc(NC(=O)C2CC(c3c(F)cccc3Cl)=NO2)c(OC)cc1Cl (centres undefined) | 76.0% | 15.7 | 6.6% | -1.2% | -22.7% | 24.6%
Cc1ccc2[nH]c(O)c(N=NC(=O)c3ccc(NS(=O)(=O)c4cccs4)cc3)c2c1 | ? | -56.2* | ? | -10.7% | 22.4µM* | 2.6%
CCCn1c(SCC(=O)N2CCc3ccccc3C2)nc(O)cc1=O | 10µM* | 1.9 | 7.6% | ? | 6.0% | ·
Cc1ccc([N+](=O)[O-])cc1N=Nc1c(-c2ccc([N+](=O)[O-])cc2)[nH]n(C(N)=S)c1=O | ? | ? | ? | -11.8% | ? | -19.3%
Cc1cc2nc(-c3cccc(Br)c3)c(Cc3ccccc3)n2c(C)c1Br | · | -6.7 | · | · | · | ·
Cc1ccc(CNC(=O)COc2ccc(S(=O)(=O)N3CCOCC3)cc2)cc1 | 13.7% | -0.6 | 10.3% | 4.0% | 0.9% | ·
O=C(Nc1nc2c(F)cccc2s1)c1ccc(S(=O)(=O)N2CCOCC2)cc1 | 13.2% | · | -7.3% | -5.7%[60.1 µM] | -20.6% | 14.4%
COc1cccc(CNC(=O)c2ccc(CS(=O)Cc3ccccc3Cl)o2)c1 (centres undefined) | · | -2.0 | · | · | -15.1% | ·
COc1ccc(CNC(=O)CSc2nc(-c3ccccc3)cc(-c3cccs3)c2C#N)cc1 | 6.4% | 8.3 | 6.2% | -9.8% | -2.0% | 4.6%
CCc1ccc(-n2c3nc(=O)[nH]c(=O)c-3cc3c(C)nn(-c4ccccc4)c32)cc1 | 2.3% | · | -10.5% | -11.3% | -8.0% | 33.7%
Cc1ccc(S(=O)(=O)Nc2ccc(Br)cc2C(NCC(=O)O)c2ccccc2)cc1 (centres undefined) | -1.0% | 6.1 | -2.0% | -19.8% | -5.1% | -15.1%
CSc1ccc(/C=N/NC(=O)c2ccc(C)c(C)c2)cc1 | ? | -6.7 | -16.3% | -23.6% | ? | 25.1µM*
COc1cc(/C=C2\SC(=O)N(c3ccc(Cl)cc3)C2=O)cc([N+](=O)[O-])c1O | 6.31µM* | -51.1* | ? | ? | -14.6% | 56.2µM*
O=[N+]([O-])c1ccc2c(c1)C=CC2 | 79.4µM* | · | -20.2% | 79.4µM* | · | ·
Cc1cc(O)c(C(=O)/C=C/c2ccc(Cl)cc2)c(=O)o1 | 85.0% | -69.2* | -8.9% | -12.7% | -9.0% | -27.4%
Cc1cc(C)c(S(=O)(=O)N2CCN(CCN3C(=O)c4cccc5cccc(c45)C3=O)CC2)cc1[N+](=O)[O-] | · | · | · | · | · | 1.6%
CCOC(=O)c1ccc(NC(=O)CSc2ncc(S(=O)(=O)c3ccc(C)c(Cl)c3)c(=O)[nH]2)cc1 | ? | · | ? | -4.9%[60.1 µM] | ? | 89.1µM*
COc1ccc(C(C)=NNc2ccc([N+](=O)[O-])cc2S(=O)(=O)Nc2ccccc2C(=O)O)c(OC)c1 | 1.5% | ? | -13.9% | -29.3% | 44.7µM* | ·
CCOC(=O)C1(CC2CC2)CCN(Cc2ccc(OC)cc2F)CC1 | 156.3% | 1.8 | -0.9% | -23.9% | -21.0% | 89.1µM*
NCCCC[C@H]1NC(=O)[C@H](CCC(=O)O)NC(=O)c2cc([N+](=O)[O-])cc(I)c2OCC[C@@H](C(N)=O)NC1=O | 8.91µM* | ? | 22.4µM* | 3.55µM* | -98.3% | -8.9%
CC(=O)N1CCc2cc(Br)cc(S(=O)(=O)N3CCC(C(=O)Nc4ccc(C(C)C)cc4)CC3)c21 | 35.5µM* | · | 89.1µM* | ? | -11.1% | -0.2%
Cc1ccc(OCC(=O)Nc2ccc(C(=O)OCc3cc(=O)n4c(C)csc4n3)cc2)cc1 | -12.3% | · | -0.3% | -3.1%[60.1 µM] | -21.0% | 15.3%
Cc1c(N2C(=O)c3ccc4c5c(ccc(c35)C2=O)CC4)c(=O)n(-c2ccccc2)n1C | 5.62µM* | -63.6* | 50.1µM* | 50.1µM* | 2.82µM* | 5.01µM*
Cc1nnc(SCC(=O)Nc2sc3c(c2C#N)CCCC3)[nH]c1=O | ? | -52.2* | -1.4% | -14.4% | ? | 3.3%
SMILES | Pol iota inh | PI5P4K alpha inh | FEN1 inhibitor | POLK inh | POLH inh | POLB inh
N#Cc1ccc(-c2ccco2)nc1SCc1ccccc1 | 4.2% | -21.1 | -11.4% | -6.9% | -1.4% | 3.5%
C=CC(=O)Nc1cccc(Nc2nc(N[C@H]3CC[C@H](N(C)C)CC3)nc3c2ncn3C(C)C)c1 | ? | -19.8 | 50.1µM* | -21.6% | ? | ·
COc1ccc(C2CC(=O)N3CN(C4CCCCC4)CSC3=C2C#N)c(OC)c1 (centres undefined) | 7.94µM* | · | -12.6% | -3.2% | -20.5% | 1.1%
CS(=O)(=O)c1ccc(C(=O)OCC(=O)NC23CC4CC(CC(C4)C2)C3)cc1[N+](=O)[O-] | 22.4µM* | 0.0 | -10.7% | -6.2% | 15.8µM* | 1.4%
Cc1cccc(C)c1OCc1cc(=O)n2c(-c3ccccc3)csc2n1 | 18.2% | · | 16.4% | -5.3% | -2.6% | -13.5%
O=C(CSc1nnc(-c2ccc(Br)cc2)n1-c1ccccc1)c1ccccc1 | -5.5% | · | 0.4% | 0.8%[60.1 µM] | -9.4% | 0.2%
CN1C(=O)/C(=C/c2ccc(-c3ccccc3[N+](=O)[O-])o2)SC1=Nc1ccc(Cl)c(C(=O)O)c1 | ? | -60.4* | 44.7µM* | ? | 20µM* | 14.1µM*
COc1ccccc1CNC(=O)CCNS(=O)(=O)c1ccc2[nH]c(=O)oc2c1 | -20.6% | 3.2 | -3.7% | -23.7% | 79.4µM* | ?
CCCS(=O)(=O)NC(=O)C1(C)CCN(C(=O)c2cc(F)cc(F)c2)C1 (centres undefined) | · | 4.5 | · | · | · | ·
COc1ccc(OC)c2c1C(=O)C(Cl)=C(Cl)C2=O | 69.0% | -101.8* | ? | -5.3% | -16.0% | 24.9%
CCC(C(=O)NCc1ccco1)n1nc(-c2ccc(OC)cc2)ccc1=O (centres undefined) | ? | ? | -2.6% | ? | ? | 44.7µM*
Cc1cccc(C(=O)Oc2ccc(/C=N/NC(=O)c3ccncc3)cc2)c1 | 152.8% | 2.5 | -3.6% | 0.0% | -2.9% | 1.9%
COc1ccc(C2=C(C)C(N3CCC(C(=O)Nc4ccccc4F)CC3)=NS2(=O)=O)cc1 | ? | · | -17.6% | -33.1% | · | 22.4µM*
COc1ccc(OCC(=O)N/N=C2\CCCCc3ccccc32)cc1 | 30.0% | -62.6* | -1.6% | -14.5% | 4.6% | 6.3%
O=[N+]([O-])CC(=Nc1ccc(Cl)cc1)N/N=C\c1oc(O)c2ccccc12 | 71.0% | ? | -3.4% | -26.3% | 39.8µM* | 1.3%
CN1CCc2c(sc(NC(=O)CSc3ccc(F)cc3)c2-c2nc3ccccc3s2)C1 | 53.4% | · | -20.4% | -17.3% | -1.9% | 33.1%
Cc1ccc(OCC(=O)Nc2ccc(Cl)c(-c3nc4ncccc4o3)c2)c(C)c1 | 11.9% | · | 4.5% | -7.8%[60.1 µM] | 7.4% | ?
Cc1ccc(-c2csc(N3N=C(c4ccccc4)/C(=C\c4ccc(N(C)C)cc4)C3=O)n2)cc1 | · | · | · | · | · | 50.1µM*
O=[N+]([O-])c1ccccc1/C=C/C=N/n1c(-c2cc(-c3ccccc3)n[nH]2)n[nH]c1=S | ? | ? | ? | -16.2% | 31.6µM* | 10µM*

Source: PubChem (National Center for Advancing Translational Sciences (NCATS))
